Measured values: PubChem BioAssay (Tox21)
“And” between values parts separate entries of the source, which are not always exact repeats. Equal values may be shown once. Records with an inconclusive call do not appear. Where a structure was tested more than once in an assay, its records may differ in their call. The source made the active and inactive calls. Unless noted, calls come from the whole dose curve; as a rule, active = well fitted curve in the direction sought with a large enough effect in the repeat runs; inconclusive = weak or mixed curves; inactive = no such curve, though single readings can be large; an effect the other way counts as inactive or inconclusive.

Key:
[1] = qHTS assay to identify small molecule antagonists of the androgen receptor (AR) signaling pathway using the MDA cell line in the presence of 0.5 nM R1881 - cell viability counter screen (AID 1259242); note: nearly all actives have a fitted effect of over 45% in size; note: potency is the fitted concentration of half-maximal effect
Method in brief: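 Live-cell protease activity was measured by CellTiter-Fluor fluorescence after 30 min. Before that, MDA-kb2 MMTV-luciferase cells had 16 hr at 37C without CO2, exposed to test compounds and 0.5 nM R1881 final.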

[2] = target: Estrogen receptor (Homo sapiens) (UniProt P03372); assay: qHTS assay to identify small molecule antagonists of the estrogen receptor alpha (ER-alpha) signaling pathway using the BG1 cell line in the presence of 0.1 nM 17-beta-estradiol (AID 1259244); note: nearly all actives have a fitted effect of over 50% in size; note: potency is the fitted concentration of half-maximal effect
Chain of Estrogen receptor (Homo sapiens) (P03372 whole entry, looked up): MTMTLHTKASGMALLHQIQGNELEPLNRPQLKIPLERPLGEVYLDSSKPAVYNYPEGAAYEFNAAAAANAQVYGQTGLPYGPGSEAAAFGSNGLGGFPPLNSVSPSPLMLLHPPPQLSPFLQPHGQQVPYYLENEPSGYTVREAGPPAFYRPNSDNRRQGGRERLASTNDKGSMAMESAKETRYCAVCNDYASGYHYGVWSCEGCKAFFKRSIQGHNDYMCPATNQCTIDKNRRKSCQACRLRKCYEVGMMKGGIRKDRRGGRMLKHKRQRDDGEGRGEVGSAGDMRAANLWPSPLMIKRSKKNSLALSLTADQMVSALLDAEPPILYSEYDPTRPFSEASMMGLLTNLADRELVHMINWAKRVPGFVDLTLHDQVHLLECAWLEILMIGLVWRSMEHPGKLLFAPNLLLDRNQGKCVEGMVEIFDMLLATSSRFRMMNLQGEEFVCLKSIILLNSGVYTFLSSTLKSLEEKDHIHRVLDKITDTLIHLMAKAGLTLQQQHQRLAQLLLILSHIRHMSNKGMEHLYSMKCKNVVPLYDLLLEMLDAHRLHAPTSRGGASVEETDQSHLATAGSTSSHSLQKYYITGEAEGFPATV
Method in brief: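 Luciferase luminescence (ONE-Glo, 30 min at room temperature) was read after 22 hr at 37C exposure to compounds plus 17beta-estradiol at 0.1 nM final. Cells were VM7Luc4E2 with endogenous ER-alpha and an ERE-driven luciferase, pre-cultured 5 days in hormone-depleted medium.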

[3] = qHTS assay to identify small molecule phospholipidosis (PLD) inducers (AID 1259344; active = well fitted curve in the direction sought with a large enough effect; an effect the other way counts as inactive or inconclusive)
Method in brief: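 Phospholipid accumulation was scored by imaging: fixed, Hoechst-counterstained HepG2 cells stained with LipidTOX Red after 24 h compound exposure at 37 C. Read-outs were pit count and pit intensity per well or per cell, with amiodarone and DMSO controls.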

[4] = qHTS assay to identify small molecule HDAC inhibitors (AID 1259364); note: top concentration of the series differs between compounds; nearly all actives have a fitted effect of over 45% in size
Method in brief: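 Luminescence read after 30 min room-temperature HDAC-Glo incubation measures cellular class I/II HDAC activity. Compounds were applied for 2 hr at 37 C to HCT-116 wild-type cells seeded the day before.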

[5] = qHTS assay to identify small molecule HDAC inhibitors - cell viability counter screen (AID 1259365); note: series mostly up to about 92 µM; nearly all actives have a fitted effect of over 50% in size
Method in brief: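 After overnight seeding at 1,500 cells per well, wild-type HCT-116 cultures took up compounds in DMSO for 2hr at 37 C. Viable cell content came from luminescence with CellTiter-Glo.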

[6] = qHTS assay to identify small molecule agonists of the sonic hedgehog signaling (Shh) pathway - cell viability counter screen (AID 1259366); note: nearly all actives have a fitted effect of over 50% in size; note: potency is the fitted concentration of half-maximal effect
Method in brief: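 Same-well cytotoxicity read. Gli1-Luc reporter 3T3 cells; compounds 24hr, 37C/5% CO2; CellTiter-Fluor fluorescence.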

[7] = qHTS assay to identify small molecule agonists of the sonic hedgehog signaling (Shh) pathway (AID 1259368; calls by dose curve;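 note: NIH/3T3-derived 3T3Gli1-Luc cells carrying a stable Gli1-driven firefly luciferase reporter; series mostly up to about 92 µM; nearly all actives have a fitted effect of over 15% in size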)
Method in brief: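 Luminescence was read after 30 min at room temperature with luciferase reagent. Before that, 3T3Gli1-Luc cells (NIH/3T3 clone, stable Gli1-Luc reporter; 2,000/well) were exposed to compounds for 24 hr at 37C, 5% CO2, compounds being added 4 hr post-plating.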

[8] = qHTS assay to identify small molecule antagonists of the sonic hedgehog signaling (Shh) pathway (AID 1259369; calls by dose curve; note: nearly all actives have a fitted effect of over 45% in size; note: potency is the fitted concentration of half-maximal effect)
Method in brief: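 Antagonist mode: compound added to 3T3 Gli1-Luc cells followed by conditioned-medium stimulation, 24 h at 37 C, 5% CO2. Inhibition taken as loss of Gli1-driven luciferase luminescence.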

[9] = qHTS assay to identify small molecule agonists of the androgen receptor (AR) signaling pathway in the presence of an antagonist - cell viability counter screen (AID 1259379); note: nearly all actives have a fitted effect of over 25% in size; note: potency is the fitted concentration of half-maximal effect
Method in brief: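 Cytotoxicity counter-screen run in the same wells as the nilutamide-challenged (3.0 µM final) AR agonist assay in MDA-kb2 cells. Compounds tested at 15 concentrations for 16 h, 37 °C without CO2; CellTiter-Fluor fluorescence read.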

[10] = qHTS assay to identify small molecule agonists of the estrogen receptor beta (ER-beta) signaling pathway - cell viability counter screen (AID 1259380); note: nearly all actives have a fitted effect of over 30% in size; note: potency is the fitted concentration of half-maximal effect
Method in brief: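 Cell viability counter screen: CellTiter-Glo luminescence (30 min, room temperature) measured in the same wells as the beta-lactamase readout, after 16 hr compound exposure at 37C of ER-beta-bla HEK293T cells in 2% charcoal-stripped FBS medium.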

[11] = qHTS assay to identify small molecule antagonists of the estrogen receptor beta (ER-beta) signaling pathway - cell viability counter screen (AID 1259382);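 note: HEK293T cells carrying ER-beta-UAS-bla reporter stimulated with estradiol; series mostly up to about 92 µM; nearly all actives have a fitted effect of over 55% in size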
Method in brief: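 Cytotoxicity was measured in the same wells by CellTiter-Glo luminescence after 30 min at room temperature. Cells were ER-beta-bla HEK293T in charcoal-stripped serum, given compound together with 1 nM E2 and incubated 16 h at 37C.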

[12] = target: Estrogen receptor (Homo sapiens) (UniProt P03372); assay: qHTS assay to identify small molecule agonists of the estrogen receptor alpha (ER-alpha) signaling pathway in the presence of an antagonist (AID 1259383; calls by dose curve; note: top concentration of the series differs between compounds; nearly all actives have a fitted effect of over 15% in size)
Method in brief: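 Agonist-mode confirmation run in the presence of 10.0nM (final) ICI-182,780 antagonist. The reporter was ERE-driven luciferase in VM7Luc4E2 cells, grown in charcoal-stripped serum. Cells were exposed to 15-concentration compound series for 22hr, then ONE-Glo luminescence was read.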

[13] = qHTS assay to identify small molecule agonists or antagonists of the thyroid stimulating hormone receptor (TSHR) signaling pathway - wild type cell line counter screen (AID 1259384; calls by dose curve)
Method in brief: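 Counter screen in untransfected Hek293: compounds (15-point titration, triplicate) plus phosphodiesterase inhibitor Ro20-1724 added after 18 h plating; 30 min RT. Intracellular cAMP via competitive d2/cryptate immunoassay, 1 h incubation.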

[14] = target: Thyrotropin receptor (Homo sapiens) (UniProt P16473); assay: qHTS assay to identify small molecule antagonists of the thyroid stimulating hormone receptor (TSHR) signaling pathway (AID 1259385; calls by dose curve; note: nearly all actives have a fitted effect of over 20% in size)
Chain of Thyrotropin receptor (Homo sapiens) (P16473 whole entry, looked up): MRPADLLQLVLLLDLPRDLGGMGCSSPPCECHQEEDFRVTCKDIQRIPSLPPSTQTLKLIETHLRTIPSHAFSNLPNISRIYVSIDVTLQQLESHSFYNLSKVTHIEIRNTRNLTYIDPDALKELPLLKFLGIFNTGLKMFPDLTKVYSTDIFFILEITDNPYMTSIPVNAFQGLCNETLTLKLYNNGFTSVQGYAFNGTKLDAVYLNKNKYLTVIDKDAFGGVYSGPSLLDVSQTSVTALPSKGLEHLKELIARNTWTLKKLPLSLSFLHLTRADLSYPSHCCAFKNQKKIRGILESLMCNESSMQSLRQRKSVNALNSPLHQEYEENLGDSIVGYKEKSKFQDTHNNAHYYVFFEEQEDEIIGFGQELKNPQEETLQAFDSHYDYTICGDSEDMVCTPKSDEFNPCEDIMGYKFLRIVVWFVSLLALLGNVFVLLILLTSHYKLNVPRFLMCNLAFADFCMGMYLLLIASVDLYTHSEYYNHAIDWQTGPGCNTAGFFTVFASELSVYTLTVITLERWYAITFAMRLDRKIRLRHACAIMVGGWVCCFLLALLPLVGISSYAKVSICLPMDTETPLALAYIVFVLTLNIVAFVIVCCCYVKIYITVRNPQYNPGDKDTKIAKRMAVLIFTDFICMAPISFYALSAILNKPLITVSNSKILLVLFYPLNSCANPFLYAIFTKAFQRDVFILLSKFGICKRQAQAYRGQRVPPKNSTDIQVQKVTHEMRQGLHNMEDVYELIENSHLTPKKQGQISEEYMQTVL
Method in brief: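 Antagonist mode: compound-treated TSHR-expressing HEK293 cells were stimulated with 1.5 ng/mL TSH (final) in presence of Ro20-1724 for 30 min at RT. HTRF cAMP detection after 1 h; each compound tested at 15 concentrations, triplicate.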

[15] = qHTS assay to identify small molecule agonists of the estrogen receptor alpha (ER-alpha) signaling pathway in the presence of an antagonist - cell viability counter screen (AID 1259386); note: series mostly up to about 92 µM; nearly all actives have a fitted effect of over 30% in size
Method in brief: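 Compounds tested at 15 concentrations for 22 h at 37C alongside 10.0nM (final) ICI-182,780 antagonist, in VM7Luc4E2 cells grown in phenol red-free, charcoal-stripped medium. Viability read by CellTiter-Fluor fluorescence after 1 h reagent incubation.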

[16] = target: Androgen receptor (Homo sapiens) (UniProt P10275); assay: qHTS assay to identify small molecule antagonists of the androgen receptor (AR) signaling pathway using the MDA cell line in the presence of 0.5 nM R1881 (AID 1259243); note: nearly all actives have a fitted effect of over 50% in size
Chain of Androgen receptor (Homo sapiens) (P10275 whole entry, looked up): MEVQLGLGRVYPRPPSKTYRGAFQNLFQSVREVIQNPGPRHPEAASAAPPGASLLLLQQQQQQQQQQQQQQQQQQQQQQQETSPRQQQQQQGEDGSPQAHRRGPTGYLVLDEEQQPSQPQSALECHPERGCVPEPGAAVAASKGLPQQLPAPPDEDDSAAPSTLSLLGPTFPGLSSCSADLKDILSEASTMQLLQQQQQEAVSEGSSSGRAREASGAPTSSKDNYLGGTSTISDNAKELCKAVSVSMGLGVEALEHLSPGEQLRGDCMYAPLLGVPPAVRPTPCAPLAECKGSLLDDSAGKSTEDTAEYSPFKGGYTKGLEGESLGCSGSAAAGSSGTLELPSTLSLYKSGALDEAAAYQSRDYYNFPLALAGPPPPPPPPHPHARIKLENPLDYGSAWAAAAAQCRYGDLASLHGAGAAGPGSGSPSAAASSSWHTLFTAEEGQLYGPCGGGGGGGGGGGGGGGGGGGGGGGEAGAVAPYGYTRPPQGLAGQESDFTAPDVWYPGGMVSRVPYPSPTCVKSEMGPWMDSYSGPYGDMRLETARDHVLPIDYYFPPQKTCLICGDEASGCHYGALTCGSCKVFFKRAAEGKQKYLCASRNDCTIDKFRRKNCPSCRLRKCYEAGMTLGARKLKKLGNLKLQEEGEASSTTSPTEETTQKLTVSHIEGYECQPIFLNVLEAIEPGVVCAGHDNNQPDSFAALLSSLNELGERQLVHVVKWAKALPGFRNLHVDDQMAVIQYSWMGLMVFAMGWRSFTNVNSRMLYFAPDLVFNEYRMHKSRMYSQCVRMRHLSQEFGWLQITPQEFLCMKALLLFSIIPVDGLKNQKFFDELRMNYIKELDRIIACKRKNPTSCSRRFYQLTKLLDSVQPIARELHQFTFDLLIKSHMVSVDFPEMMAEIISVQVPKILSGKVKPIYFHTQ
Method in brief: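 Luminescent reporter readout (ONE-Glo, 30 min, room temperature) after 16 hr co-treatment of MDA-kb2 cells with test compounds and 0.5 nM R1881 final, at 37C without CO2. The MMTV-driven luciferase responds to both AR and GR.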

[17] = qHTS assay to identify small molecule antagonists of the sonic hedgehog signaling (Shh) pathway - cell viability counter screen (AID 1259367); note: nearly all actives have a fitted effect of over 55% in size
Method in brief: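 Viability was read by CellTiter-Fluor fluorescence in the same wells, reagent added 23 hr into compound treatment and incubated 1 hr at 37C. The 3T3 Gli1-Luc reporter cells (2,000/well) received conditioned medium after compound and ran 24 hr.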

[18] = target: Androgen receptor (Homo sapiens) (UniProt P10275); assay: qHTS assay to identify small molecule agonists of the androgen receptor (AR) signaling pathway in the presence of an antagonist (AID 1259381; calls by dose curve; note: nearly all actives have a fitted effect of over 15% in size)
Method in brief: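 Agonist-mode confirmation run against 3.0 uM final nilutamide: compounds titrated at 15 concentrations onto MDA-kb2 MMTV-luciferase reporter cells. Luminescence measured with ONE-Glo following 16 hr incubation, 37C, 0% CO2.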

[19] = target: Estrogen receptor beta (Homo sapiens) (UniProt Q92731); assay: qHTS assay to identify small molecule agonists of the estrogen receptor beta (ER-beta) signaling pathway (AID 1259377; active = well fitted activation curve with a large enough effect in the signal ratio in the repeat runs, not every such curve was filed as active; the % refers to the signal ratio)
Chain of Estrogen receptor beta (Homo sapiens) (Q92731 whole entry, looked up): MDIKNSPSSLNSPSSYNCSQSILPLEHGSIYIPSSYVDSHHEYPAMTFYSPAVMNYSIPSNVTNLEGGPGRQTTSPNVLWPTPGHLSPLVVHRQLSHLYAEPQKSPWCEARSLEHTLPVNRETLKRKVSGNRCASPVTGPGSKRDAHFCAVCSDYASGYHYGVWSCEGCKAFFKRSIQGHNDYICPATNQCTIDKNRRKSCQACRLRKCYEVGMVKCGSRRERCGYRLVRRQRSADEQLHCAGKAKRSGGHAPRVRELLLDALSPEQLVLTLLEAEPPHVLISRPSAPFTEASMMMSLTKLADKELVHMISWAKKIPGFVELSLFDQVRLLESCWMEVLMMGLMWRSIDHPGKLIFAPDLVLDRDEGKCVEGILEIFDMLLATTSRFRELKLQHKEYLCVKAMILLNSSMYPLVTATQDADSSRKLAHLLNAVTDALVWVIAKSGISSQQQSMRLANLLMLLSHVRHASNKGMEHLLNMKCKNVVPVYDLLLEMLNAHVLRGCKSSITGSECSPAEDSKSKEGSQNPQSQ
Method in brief: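 Read-out: beta-lactamase FRET fluorescence. Cell line: ER-beta-UAS-bla HEK293T in 2% charcoal-stripped FBS. Exposure: 16 hr at 37C. Substrate step: 2 h at room temperature.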

[20] = target: Estrogen receptor beta (Homo sapiens) (UniProt Q92731); assay: qHTS assay to identify small molecule antagonists of the estrogen receptor beta (ER-beta) signaling pathway (AID 1259378; active = well fitted inhibition curve with a large enough effect in the signal ratio in the repeat runs, not every such curve was filed as active; the % refers to the signal ratio; note: potency is the fitted concentration of half-maximal effect)
Method in brief: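 Antagonist mode: compounds added to beta-lactamase reporter HEK293T ER-beta-UAS cells stimulated with E2 (1nM final), 16 hr at 37C. LiveBLAzer B/G FRET substrate, 2 hours room temperature, fluorescence read-out.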
% is set by controls: 0 for no effect and ±100 for the full control effect.

NC(CO)(CO)CO
inactive: Potency [1] | Potency [2] | Potency [3] | Potency [4] | Potency [5] | Potency [6] | outcome [7] | Potency [8] | Potency [9] | Potency [10] | Potency [11] | Potency [12] | Potency [13] | Potency [14] | Potency [15]

COc1ccc2c(c1)c(CC(=O)O)c(C)n2C(=O)c1ccc(Cl)cc1
inactive: Potency [1] | Potency [16] | Potency [2] | PLD induction [3] 14.5% [at 7.66 µM] | Potency [4] | Potency [6] | Potency [17] | outcome [7] | Potency [8] | Potency [9] | Potency [18] | Potency [11] | Potency [12] | Potency [13] | Potency [14] | Potency [15]

CCCc1cc(=O)[nH]c(=S)[nH]1
inactive: Potency [1] | Potency [2] | Potency [3] | Potency [4] | Potency [6] | Potency [17] | outcome [7] | Potency [8] | Potency [9] | Potency [10] | Potency [12] | Potency [13] | Potency [14] | Potency [15]

CS(=O)(=O)OCCCCOS(C)(=O)=O
inactive: Potency [1] | Potency [2] | Potency [3] | Potency [4] | Potency [5] | Potency [6] | outcome [7] | Potency [8] | Potency [9] | Potency [10] | Potency [11] | Potency [12] | Potency [13] | Potency [14] | Potency [15]

CC(=O)CCC(=O)O
inactive: Potency [1] | Potency [2] | Potency [3] | Potency [4] | Potency [6] | outcome [7] | Potency [8] | Potency [9] | Potency [10] | Potency [11] | Potency [12] | Potency [13] | Potency [14] | Potency [15]

CCCCCCCCCCCCCCCC[N+](C)(C)Cc1ccccc1
inactive: Potency [3] | Potency [4] | Potency [17] | outcome [7] | Potency [19] | Potency [12] | Potency [15]
active: Potency [1] 50.1 µM and 55.5 µM and 26.6 µM | Potency [2] 63.1 µM and 55.5 µM | Potency [6] 70.8 µM and 35 µM | Potency [8] 1.78 µM and 6.98 µM and 150 nM | Potency [9] 35.5 µM and 55.5 µM | Potency [10] 14.1 µM and 22.1 µM and 11.9 µM

CC(C)C(=O)Nc1ccc([N+](=O)[O-])c(C(F)(F)F)c1
54.5 µM (active) and inactive: Potency [20]
inactive and 24.3 µM (active): Potency [10]
active: Potency [2] 56 µM and 48.6 µM and 29.8 µM | Potency [8] 17.7 µM
inactive: Potency [1] | Potency [3] | Potency [4] | Potency [5] | Potency [6] | Potency [17] | outcome [7] | Potency [19] | Potency [11] | Potency [12] | Potency [13] | Potency [14]
